According to PubChem BioAssay (NCI):
The panel holds about 83,000 compounds, 20% with a hit somewhere; the sample as a whole holds those more often.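 The test compound was applied at a single concentration to cells in 96-well plates for 48 hours, and percent growth was recorded.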 Calls of active or inactive are those of the source. The calls were made as follows: active = growth percent below 10; inactive = the rest.

These molecules were tested on A549/ATCC NSCLC (assay: NCI-60 one-dose screen, 48 h (100 = growth as untreated, 0 = no growth, -100 = all killed)). Settings: 10 µM unless noted.

Q: How did the growth turn out when `CCC(C)(C)c1ccc(OCCCCN2CCN(c3ccncc3)CC2)cc1` was run?
A: 47.4% (inactive)

Q: How did the growth turn out when `COc1ccc(C(=O)/C=C/c2ccc(Oc3nc(Nc4ccc(F)cc4)nc(N(C)C)n3)c(OC)c2)cc1` was run?
A: 64.7% (inactive)

Q: `S=c1c2ccccc2nc2n1CCc1c-2[nH]c2ccccc12` was tested. Which growth did it give?
A: 68.2% (inactive)

Q: For `CCOC(=O)COc1c(OC)c(OC)cc2oc(-c3cccc(C(=O)Nc4ccc(Cl)cc4)c3)cc(=O)c12`, which growth is on record?
A: 77% (inactive)

What follows are molecules tested on 786-0 renal in the same assay as above. Settings: 10 µM unless noted.

Q: With `C/C(=N\N=C1/C(=O)Nc2ccc(Cl)cc21)c1ccc2c(c1)Nc1ccccc1S2` as the molecule, how does the growth read?
A: -70% (active)

Q: Which growth does the source give for `CCCSc1nc(NCCc2c[nH]c3ccccc23)c(C#N)c(-c2ccc(F)cc2)n1` here?
A: 62.4% (inactive)

Q: `COc1cc(C2CC(c3cc(OC)c(OC)c(OC)c3)=NN2C(C)=O)ccc1OCc1ccccc1` (centres undefined) was tested. Which growth did it give?
A: 34% (inactive)

Q: With `Cc1cc2c(cc1Cl)C(=O)/C(=C/c1ccccc1)O2` as the molecule, how does the growth read?
A: -38.5% (active)

Q: With `COc1ccc2[nH]cc(-c3nc(N)nnc3-c3cn(C)c4ncccc34)c2c1` as the molecule, how does the growth read?
A: 64.2% (inactive)

Q: With `Cc1ccc(C(=O)CSc2nc3ccc(F)cc3c(=O)n2-c2ccc(Cl)cc2)cc1` as the molecule, how does the growth read?
A: 10.7% (inactive)

Q: `CCCCSc1nc(NCCc2c[nH]c3ccccc23)c(C#N)c(-c2ccccc2)n1` was tested. Which growth did it give?
A: 10.6% (inactive)

Q: With `Cn1cc(-c2nc(N)nnc2-c2c[nH]c3ccc(Br)cc23)c2cccnc21` as the molecule, how does the growth read?
A: 37.1% (inactive)

Q: `CN(C)CCOc1ccc(C(=O)C2[C@H](c3ccc(Cl)cc3)[C@@H](c3ccccc3)NC23C(=O)Nc2ccc(Br)cc23)cc1` (some centres undefined) was tested. Which growth did it give?
A: -72.5% (active)

Q: Which growth does the source give for `CN1CCN(/C(=N\c2sc(-c3ccccc3)nc2-c2ccccc2)c2ccccc2)CC1` here?
A: 78.7% (inactive)

Q: How did the growth turn out when `CCCSc1nc(NCCc2c[nH]c3ccccc23)c(C#N)c(-c2ccccc2)n1` was run?
A: 74.7% (inactive)

Q: `CCN(CC)c1ccnc(CNCCSC(c2ccccc2)(c2ccccc2)c2ccc(OC)cc2)c1` was tested. Which growth did it give?
A: -50.8% (active)

Q: Which growth does the source give for `COc1cc2oc(-c3cccc(C(=O)Nc4cccc([N+](=O)[O-])c4)c3)cc(=O)c2c(OC)c1OC` here?
A: -22.9% (active)

Q: With `O=C(COc1ccc(NC(=O)Nc2ccc(Cl)c(Cl)c2)cc1)N=Nc1c(O)[nH]c2ccc([N+](=O)[O-])cc12` as the molecule, how does the growth read?
A: 53.7% (inactive)

Q: How did the growth turn out when `COc1cc(-c2nc3cc(Cl)c(Cl)cc3[nH]2)ccc1OCc1nnc(-c2cccs2)o1` was run?
A: 85.8% (inactive)

Q: `CCCCCCCCc1ccc(C(=O)Nc2ccc(C)cc2C(=O)O)cc1C` was tested. Which growth did it give?
A: 104% (inactive)

Q: For `CCOP(=O)(OCCCl)c1nc(-c2ccc(C)cc2)oc1NCc1ccccc1` (centres undefined), which growth is on record?
A: 81.9% (inactive)

Q: For `NS(=O)(=O)c1ccc(N=Nc2c(O)n(CC(=O)Nc3ccccc3)c3ccccc23)cc1`, which growth is on record?
A: 1.52% (active)

Q: For `CC1(C)CC[C@]2(C(=O)Nc3ccccc3)CC[C@]3(C)C(=CCC4[C@@]5(C)C[C@@H](O)[C@H](O)[C@@](C)(CO)C5CC[C@]43C)C2C1` (some centres undefined), which growth is on record?
A: 71.1% (inactive)

Q: With `COc1ccccc1C(=O)NN1C(=O)/C(=C/C2=Cc3ccccc3OC2)SC1=S` as the molecule, how does the growth read?
A: 104% (inactive)

Q: For `COc1ccc(NC(=O)[C@H](CO)NC(=O)OC(C)(C)C)cc1C(=O)Nc1cccc(C2CC(=O)c3c(cc(OC)c(OC)c3OC)O2)c1` (some centres undefined), which growth is on record?
A: 68.3% (inactive)

Q: With `COc1ccc(C2(SCCNCc3cc(N(C)C)ccn3)c3ccccc3C=Cc3ccccc32)cc1` as the molecule, how does the growth read?
A: 23.5% (inactive)

Q: With `COc1ccc2[nH]c(O)c(N=NC(=O)COc3ccc(NC(=O)Nc4ccccc4)cc3)c2c1` as the molecule, how does the growth read?
A: 8.04% (active)

Q: Which growth does the source give for `COc1cc(/C=C/C(=O)c2ccc(C)cc2)ccc1Oc1nc(Nc2ccc(F)cc2)nc(N(C)C)n1` here?
A: 37.5% (inactive)

Q: With `CCN(CC)CCOc1ccc(Nc2ncc3cc(-c4ccc(O)c(C#N)c4)c(=O)n(C)c3n2)cc1` as the molecule, how does the growth read?
A: -51.2% (active)

Q: Which growth does the source give for `CC(/C=C1\SC(=S)N(CCCC(=O)NC(CC(C)C)C(=O)O)C1=O)=C\c1ccccc1` (centres undefined) here?
A: 93.4% (inactive)

Q: Which growth does the source give for `COc1cc2c(c(OC)c1OC)C(=O)CC(c1cccc(NC(=O)c3cc(N)ccc3Cl)c1)O2` (centres undefined) here?
A: 84.7% (inactive)

Q: For `CC(=O)OC[C@@]1(C)C2CC[C@]3(C)C(CC=C4C5CC(C)(C)CC[C@]5(C(=O)Nc5cccc(C)c5)CC[C@]43C)[C@@]2(C)C[C@@H](OC(C)=O)[C@@H]1OC(C)=O` (some centres undefined), which growth is on record?
A: 53.4% (inactive)

Q: How did the growth turn out when `CCCCc1c(Nn2cnnn2)no[n+]1[O-]` was run?
A: 56.2% (inactive)

Q: For `CC(C)Sc1nc(NCCc2c[nH]c3ccccc23)c(C#N)c(-c2ccc(F)cc2)n1`, which growth is on record?
A: 14.4% (inactive)
